HepG2 tox = HepG2 cytotoxicity, counter-screen for TGF-b inhibitors. Potency, µM (doses to about 46.1 µM), for inactives: at the top dose activity change, negative = cytotoxicity, hits mostly cytotoxic. 410,000 compounds, 0.76% hits. HepG2 CAGA-GFP viability, ATP luminescence, 18 h
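CellTiter-Glo luminescence gave cytotoxicity after 18 hours at 37 degrees C. The cells were HepG2 CAGA-GFP in 1% FBS DMEM, stimulated with 500 pg/mL TGF-beta after compound addition. %Activity was normalised to no-cell wells (complete cell-killing) and DMSO (no toxicity), and curves were fitted and classified.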
TGFb inhibitor = inhibitors of TGF-b signaling. HepG2 CAGA-GFP TGF-b/SMAD3 reporter, GFP fluorescence, 18 h; TGF-beta stimulated, 500 pg/mL final. AID 588855. Potency, µM (series often up to 46.1 µM), inactives show top-dose activity, negative = inhibition, actives largely listed as inhibitors. 410,000 compounds, 1.2% hits; also: % is scaled to controls: 0 for no effect and ±100 for the full control effect; nearly all actives have a fitted effect of over 65% in size
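HEPG2 CAGA-GFP, 1000 cells/well; 2 h settle, 37 C; cpd via pin tool; TGF-b 500 pg/mL final; 18 h, 37 C; GFP imaging ex488/em500-530; %Activity normalised to -TGF-b and +DMSO controls; CRC fit, curve class.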
DT40 TDP1 no CPT = qHTS for Inhibitors of human tyrosyl-DNA phosphodiesterase 1 (TDP1): qHTS in cells in absence of CPT; DT40 Tdp1-/- hTDP1 cells, no CPT, ATP luminescence, 48 h; Potency, µM (titrated, usually from 46.2 µM), inactives show at the top dose activity change, negative = growth inhibition, hits mostly inhibitors; 420,000 compounds, 15% hits; AID 686978, 2013; also: % is scaled to controls: 0 for no effect and ±100 for the full control effect; nearly all actives have a fitted effect of over 55% in size
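Stably hTDP1-transfected Tdp1-null chicken DT40 cells were treated with library compounds minus camptothecin and grown for at least 48 hr at 37 °C, after which cellular ATP was quantified by luminescence.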
HT1080 IDH1KD tx = kills HT-1080 cells with IDH1 knockdown; HT-1080 IDH1 knockdown viability, ATP luminescence, 48 h; Potency, µM (top dose mostly 46.1 µM), without a hit: at the top dose activity, negative = toxicity, hits mostly cytotoxic; 360,000 compounds, 2% hits; AID 686971;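 also: 0% = DMSO wells and -100% = cell-free medium wells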
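% activity derives from luminescence (CellTiter-Glo), normalised to DMSO and no-cell wells. HT-1080-IDH1KD cells, 750/well, had 48 h compound exposure at 37 °C.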
HT1080-NT tox = kills 2HG-producing HT-1080-NT fibrosarcoma cells; HT-1080-NT fibrosarcoma viability, CellTiter-Glo ATP luminescence, 48 h; Potency, µM (top dose mostly 46.1 µM), inactives show at the top dose activity, negative = less viability, most hits filed as cytotoxic; 360,000 compounds, 1.6% hits;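 also: NT is the 2HG producing partner of a matched IDH1 knockdown line; 0% = DMSO-treated cells and -100% = media-only wells without cells; nearly all actives have a fitted effect of over 55% in size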
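Toxicity toward the 2HG-producing NT line was scored as %Activity, normalised to DMSO and no-cell wells, from CellTiter-Glo luminescence after 48 hours' treatment.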
TDP1 cell CPT = growth inhibition of DT40 Tdp1-/-;hTDP1 cells with camptothecin (screen for TDP1 inhibitors); chicken DT40 Tdp1-/-;hTDP1 cells + 20 nM CPT, ATP luminescence, 48 h; AID 686979; Potency, µM (highest dose often 46.2 µM), inactives show at the highest dose activity change, negative = growth inhibition, most hits filed as inhibitors; 420,000 compounds, 12% hits; also: % is scaled to controls: 0 for no effect and ±100 for the full control effect; nearly all actives have a fitted effect of over 55% in size
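Chicken DT40 Tdp1-/- cells complemented with human TDP1, 400 cells/well, exposed to compounds plus 20 nM camptothecin for at least 48 h at 37 C; viability read as ATP content by CellTiter-Glo luminescence.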
Numbers without * were called inactive; ? = inconclusive; nt = no result given; [ ] = remark or other dose. This is a sample that favours compounds with a hit; in the whole collection about 17% have one here. Calls follow the shape of the dose curve; as a rule, active = well fitted curve in the direction sought with a large enough effect; inconclusive = small, poorly fitted or top-dose-only effect, or another doubt; inactive = no such curve, though single readings can be large; an effect the other way counts as inactive or inconclusive. Potency is read from the fitted curve at half-maximal effect.

SMILES | HepG2 tox | TGFb inhibitor | DT40 TDP1 no CPT | HT1080 IDH1KD tx | HT1080-NT tox | TDP1 cell CPT
c1ccc(-c2ccc(N3CC[C@@]4(CCCNC4)C3)cc2)cc1 | nt | nt | 20.6µM* | nt | nt | 18.4µM*
Cc1nc(SCC(=O)Nc2ccccc2Cl)oc1C | 3.7% | 8.5% | -5.3% | -3.2% | -7.4% | -15.3%
CCOC(=O)C1C(=O)C=C(c2ccccc2)CC1c1ccccc1 (configuration not stated) | -15.5% | 3.0% | ? | -14.3% | -5.6% | ?
CC[C@@H](C)[C@@H]1CN([C@@H](C)CN2CCC[C@H]2CN2C(N)=NC[C@H]2CC(C)C)C(=N)N1CCCC1CCCC1 | -2.6% | 1.0% | 23.1µM* | -1.1% | 0.1% | ?
CCOC(=O)c1cc(C)n(CC2CCC(C(=O)Nc3ccc(OC)c(OC)c3)CC2)c1C (configuration not stated) | -15.4% | -36.1% | -18.4% | nt | nt | -22.5%
Cc1cnc(C(=O)OCc2nc3ccsc3c(=O)[nH]2)cn1 | -1.0% | 0.1% | 0.5% | -11.9% | -2.1% | -1.2%
Cc1ccccc1CNC(=O)C1CCN(S(=O)(=O)Cc2ccccc2)CC1 | -0.5% | 2.4% | 1.4% | nt | nt | 2.2%
COC(=O)[C@]1(Cc2ccccc2)N[C@H](c2ccc(-c3ccccc3)cc2)[C@@H]2C(=O)N(C)C(=O)[C@@H]21 | -20.5% | ? | ? | ? | -9.3% | ?
CC(C)(C)c1ccc(OCCNCc2ccccc2)cc1 | -42.9% | -3.2% | ? | 16.4µM* | ? | ?
O=c1c(O)c(-c2ccccc2)oc2ccccc12 | -22.4% | ? | 9.2µM* | -1.9% | -3.2% | ?
Cc1cc(C)c2ccccc2n1 | -5.6% | -1.8% | 1.5% | nt | nt | -2.3%
Cc1cc(=O)n(C(C)C(=O)NCc2ccccc2Cl)c2c1c(C)nn2-c1ccccc1 (configuration not stated) | -22.1% | -7.0% | -10.4% | nt | nt | -19.7%
COc1cc(OC)c2c(C)cc(=O)oc2c1C(CCN1CCOCC1)c1ccc2c(c1)OCO2 (configuration not stated) | -24.8% | ? | 20.6µM* | -11.6% | -6.2% | 18.4µM*
CCCc1c(-c2ccc(Cl)cc2)ncn1Cc1ccccc1OC | nt | nt | 20.6µM* | ? | ? | 11.6µM*
CCOC(=O)N1CCN(CC(O)COCc2cc(OC)c(OC)c(OC)c2)CC1 (configuration not stated) | -3.2% | ? | -0.1% | 3.0% | 17.3% | -5.3%
Clc1cccc(Cc2c(-c3cccc(Cl)c3)nc3ccc(Br)cn23)c1 | -28.6% | 14.1µM* | ? | ? | -22.2% | ?
CCOc1ccc(S(=O)(=O)n2cnc3cc(C)c(C)cc32)cc1 | -9.8% | ? | 8.2µM* | ? | ? | ?
Cc1ccc(-c2csc3ncnc(Sc4nnc(CN5CCCCCC5=O)o4)c23)cc1 | -99.9% | 0.0% | 6.51µM* | -11.3% | -0.2% | 4.11µM*
Cc1ccc(C(=O)Nc2ccc3nc(SCC(=O)N4CCCc5ccccc54)sc3c2)cc1 | 93.0% | 0.0% | 7.31µM* | nt | nt | 11.6µM*
COc1c(N2CCN(C(=S)Nc3ccc(F)cc3)C(C)C2)c(F)cc2c(=O)c(C(=O)O)cn(C3CC3)c12 (configuration not stated) | 0.8% | -14.1% | -23.1% | -6.8% | -3.8% | -2.6%
COc1ccc(C(=O)/C=C/c2ccc(N(C)C)cc2)c(OC)c1 | -7.9% | 154.4% | 10.3µM* | ? | ? | 7.31µM*
Cc1ccc(CNC(=O)c2ccc(-c3nc(CS(=O)c4ccccc4)c(C)o3)cc2)cc1 (configuration not stated) | 4.6% | -0.7% | 8.2µM* | nt | nt | 18.4µM*
Cc1cccc(C(=O)N=c2c(C#N)cc3c(=O)n4cccc(C)c4nc3n2Cc2ccco2)c1 | 12.7% | ? | ? | 0.6% | -2.1% | 20.6µM*
Nc1cc(C(=O)OCC(=O)N2CCC(Cc3ccccc3)CC2)ccc1Cl | -23.6% | -1.4% | ? | 0.3% | 3.8% | -26.3%
O=C(Nc1ncccn1)c1ccc([N+](=O)[O-])cc1[N+](=O)[O-] | -21.3% | -14.2% | ? | -0.5% | -0.2% | ?
SMILES | HepG2 tox | TGFb inhibitor | DT40 TDP1 no CPT | HT1080 IDH1KD tx | HT1080-NT tox | TDP1 cell CPT
Cc1cccc(CS(=O)(=O)CC2Nc3ccc(C(=O)NCc4ccccc4Cl)cc3NC2=O)c1 (configuration not stated) | -32.6% | ? | ? | nt | nt | 8.2µM*
COc1cc2c(cc1OC)C(COc1ccccc1OC)N(C(=O)c1ccccc1OC)CC2 (configuration not stated) | -14.8% | -0.7% | 18.4µM* | nt | nt | ?
O=c1cc(-c2ccc(O)cc2)oc2c(C3O[C@H](CO)[C@@H](O)[C@H](O)[C@H]3O)c(O)cc(O)c12 (some centres not stated) | 5.2% | 6.1% | -27.7% | 16.8% | -2.7% | -8.9%
CCOc1cc(Br)c(C(=O)O)cc1OCC | -7.1% | -5.7% | -2.4% | 4.7% | 4.0% | 2.2%
COc1cc2c(cc1OC)CN(CC(=O)Nc1ccccc1C(=O)NCc1ccccc1)CC2 | 8.6% | 10.8% | 14.6µM* | -20.7% | -16.5% | 29.1µM*
COc1ccc(OC)c(Nc2ncnc3ccc(Br)cc23)c1 | -4.4% | ? | ? | -0.6% | -6.9% | ?
CCCCCCn1cnc2c(oc3nc4c(cc32)CCCC4)c1=O | -17.1% | -9.5% | -28.6% | 2.4% | -2.6% | 23.1µM*
